Experimental data taken from PubChem BioAssay (NCI).
Compounds without any hit were thinned out: in the full panel of roughly 79,000, 15% have a hit. No stated cut-off is given here; in the data, active means growth inhibition above about 70%; inactive means the rest.

Legend:
[1] = NCI Yeast Anticancer Drug Screen. Data for the rad50 strain (AID 155);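 further: 0% = growth of vehicle-only cultures of the same strain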; settings: S. cerevisiae rad50 strain growth inhibition; at 50.0 µM; active compounds read high
In short: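 Relative growth inhibition (compound vs vehicle) was measured in yeast with a defined repair-gene alteration.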

[2] = NCI Yeast Anticancer Drug Screen. Data for the mec2-1 strain (AID 157); settings: S. cerevisiae mec2-1 strain, at 50.0 µM, active compounds read high
In short: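 Growth inhibition is read against vehicle-treated controls after compound exposure of the mec2-1 yeast strain, which is defective in DNA damage repair or cell cycle control.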

[3] = NCI Yeast Anticancer Drug Screen. Data for the sgs1 mgt1 strain (AID 161);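 further: 0% = growth of cultures given vehicle only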; settings: S. cerevisiae sgs1 mgt1 strain, at 50.0 µM, active compounds read high
In short: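 This yeast growth screen uses a strain with defined DNA-repair lesions; compound-treated growth is compared with vehicle-treated growth.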

[4] = NCI Yeast Anticancer Drug Screen. Data for the cln2 rad14 strain (AID 165);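 further: 0% = growth equal to vehicle treated cultures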; settings: S. cerevisiae cln2 rad14 strain, at 50.0 µM, active compounds read high
In short: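 Growth inhibition, relative to vehicle-treated controls, is the read-out. The test organism is a yeast strain with defined genetic alterations, cln2 rad14.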

[5] = NCI Yeast Anticancer Drug Screen. Data for the bub3 strain (AID 167); settings: S. cerevisiae bub3 mutant strain, at 50.0 µM, active compounds read high
In short: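 Screening used yeast with an engineered genetic alteration affecting cell cycle control. Compound-exposed cultures were compared with vehicle cultures, and reduced growth was taken as inhibition.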

[6] = NCI Yeast Anticancer Drug Screen. Data for the mlh1 rad18 strain (AID 175); settings: S. cerevisiae mlh1 rad18 strain growth inhibition; at 50.0 µM; active compounds read high
In short: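 Cells of a genetically altered yeast strain, deficient in DNA damage repair, were treated with compound. Their growth was then compared with that of vehicle-treated cultures to give inhibition.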

Measured: growth inhibition

Cc1cc2c(cc1C)OC(=O)CC2
inactive: [1] 14.3% | [2] 6.15% | [3] -1.2% | [4] -11.9% | [5] 7.45% | [6] 3.65%

Nc1cc(Cl)nc(Cl)n1
inactive: [1] 1.5% | [2] -25.6% | [3] 2.45% | [4] 10.1% | [5] -19.4% | [6] 3.8%

COC(=O)C(=O)C(C(=O)C(=O)Nc1cccc([N+](=O)[O-])c1)c1nc2ccc(Cl)cc2[nH]c1=O (centres undefined)
inactive: [1] 15% | [2] -22.2% | [3] 14.2% | [4] -19.1% | [5] -1.5% | [6] 0.2%

Cc1[nH]c(=S)[nH]c(=O)c1CCC(C)C
inactive: [1] 9.5% | [2] 14.8% | [3] 14.1% | [4] 52.1% | [5] 37.8% | [6] 6.5%

CC(CO)(CO)N1C(=O)C2C3c4ccccc4C(c4ccccc43)C2C1=O (centres undefined)
inactive: [1] -2% | [2] 1.05% | [3] 1.65% | [4] -3.15% | [5] -3.95% | [6] -28.7%

Cc1cccc2c1Oc1ccccc1C2N1C(=O)c2ccccc2C1=O (centres undefined)
inactive: [1] 6.65% | [2] 2.5% | [3] 4.9% | [4] 25.4% | [5] 9.95% | [6] 6.35%

CCOC1OC(C2COC(=S)O2)C(O)C1O (centres undefined)
inactive: [1] 9.35% | [2] -2.15% | [3] 7.85% | [4] -4.1% | [5] -0.15% | [6] 13.6%

CCCCCCCCCO/N=C\c1c2c(O)c3c(O)c(C)c4c(c3c1O)C(=O)C(C)(O/C=C\C(OC)C(C)C(OC(C)=O)C(C)C(O)C(C)C(O)C(C)/C=C\C=C(\C)C(=O)N2)O4 (centres undefined)
inactive: [1] -1.15% | [2] 19.9% | [3] 11.5% | [4] -13.9% | [5] -6.6% | [6] 30.8%

OC1CCC(C2CCCCC2)CC1 (centres undefined)
inactive: [1] -8.5% | [2] -8.05% | [3] -2.65% | [4] 6.8% | [5] -14.3% | [6] -8.65%

CC(=O)Nc1ccc(N=Nc2cccc(C)c2)cc1C
inactive: [1] -1.6% | [2] -1.6% | [3] 10.1% | [4] -13.1% | [5] 2.4% | [6] -7.2%

N#Cc1c2c(n3c1[nH]c(=O)c1ccccc13)CCCC2
inactive: [1] 24.4% | [2] 10% | [3] 23.9% | [4] 11.9% | [5] -2.8% | [6] 10.8%

COc1ccc(NC(=O)CSc2nnc(-c3ccc(NC(C)=O)cc3)o2)cc1
inactive: [1] 22.5% | [2] 2.2% | [3] 35.6% | [4] 22.2% | [5] 36% | [6] 0.55%

O=C(O)CNS(=O)(=O)c1ccccc1
inactive: [1] -43.5% | [2] -7.7% | [3] -23.1% | [4] -24.6% | [5] -0.8% | [6] 6%

CCc1ccc(-c2c(-c3ccccc3)c(-c3ccccc3)c(-c3ccccc3)c(-c3ccccc3)c2-c2ccccc2)cc1
inactive: [1] 31.1% | [2] 6.3% | [3] 21.9% | [4] 26.1% | [5] -6.3% | [6] 30.9%

OCC(O)C(O)Cc1cnc(C(O)C(O)C(O)CO)cn1 (centres undefined)
inactive: [1] 6.65% | [2] 5.65% | [3] -6.95% | [4] -20.2% | [5] -9.45% | [6] 6.4%

NC(N)=NS(=O)(=O)c1ccc(Nc2c3ccccc3nc3c(C(=O)N4CCN(CCO)CC4)cccc23)cc1
inactive: [1] -0.4% | [2] -7.8% | [3] 2.95% | [4] 22.4% | [5] -5% | [6] -11.2%

CCC(C#N)(C(=O)OC)/C(C)=C/C(C)C (centres undefined)
inactive: [1] 7.95% | [2] -13.2% | [3] -3.45% | [4] -7.25% | [5] -26.9% | [6] -25.1%

Cc1[nH]n(C(=N)N)c(=O)c1CCO
inactive: [1] -7.15% | [2] 11.6% | [3] -18.6% | [4] -6.35% | [5] 2% | [6] -50.7%

CC(=O)NC(=O)C(C(C)=O)c1ccccc1 (centres undefined)
inactive: [1] -5.8% | [2] -0.25% | [3] -7.35% | [4] 12.8% | [5] -7.75% | [6] -10.9%

OC1(c2cccc(C(F)(F)F)c2)CCNCC1
inactive: [1] -21.8% | [2] -13.5% | [3] -7.4% | [4] -6.9% | [5] -22.6% | [6] -8.3%

Nc1ccc(CCc2ccc3ccccc3n2)cc1
inactive: [1] 33.2% | [2] -9.25% | [3] 15.9% | [4] 7.9% | [5] -16.2% | [6] 33.5%

N#Cc1cc(C#N)c(N)nc1N
inactive: [1] 14.1% | [2] 6.35% | [3] 1.8% | [4] 13.4% | [5] -1.25% | [6] -5.7%

O=CC(=O)c1cccc([N+](=O)[O-])c1
inactive: [1] 3.55% | [2] 7.75% | [3] -3.6% | [4] 11.4% | [5] -29.2% | [6] 10.4%

O=S(=O)(c1cccc(C(F)(F)F)c1)N(CCCCCN(S(=O)(=O)c1cccc(C(F)(F)F)c1)S(=O)(=O)c1cccc(C(F)(F)F)c1)S(=O)(=O)c1cccc(C(F)(F)F)c1
inactive: [1] -12.2% | [2] 2.95% | [3] 0.2% | [4] 21.3% | [5] 11.9% | [6] 10.2%

CC(=O)O/C(=C\C(=O)[C@H]1CC[C@H]2[C@@H]3CC[C@@H]4C[C@H](OC(C)=O)CC[C@]4(C)[C@H]3C(=O)C[C@]12C)C(F)(F)F
inactive: [1] -16.1% | [2] 23.6% | [3] 5.25% | [4] 18.8% | [5] 8.85% | [6] -13.6%

O=C(Nc1ccc(C(=O)CCl)cc1)Nc1ccc(C(=O)CCl)cc1
inactive: [1] 8.65% | [2] 14.1% | [3] 20.2% | [4] 0.35% | [5] 12.9% | [6] 14.6%

COc1ccc(Cl)cc1C(c1cc(Cl)ccc1OC)C(Cl)(Cl)Cl
inactive: [1] -7.35% | [2] -1.6% | [3] -9.05% | [4] -23.6% | [5] -16.6% | [6] -13.4%

O=C1Cc2ccccc2CCc2ccccc21
inactive: [1] 13.2% | [2] -13.3% | [3] 6.5% | [4] 22.8% | [5] -13.8% | [6] 24%

CC(=O)OCC1COC(C)(c2ccccc2)O1 (centres undefined)
inactive: [1] 4.65% | [2] 0.3% | [3] -6.65% | [4] 3.7% | [5] 4.15% | [6] -9.55%

CN(c1ccc(Br)cc1)c1nc(N)nc(N)c1N=O
inactive: [1] 16.4% | [2] -10.6% | [3] 5.05% | [4] -98.6% | [5] 5.2% | [6] -1.8%

Cc1ccc(C(=N)c2ccccc2Cc2ccccc2)cc1
inactive: [1] -14.4% | [2] -10.7% | [3] -12.8% | [4] 2.75% | [5] 3.9% | [6] -20.3%

CN(N=O)c1nc2c(C(N)=O)ncn2s1
inactive: [1] 10.2% | [2] 16.4% | [3] 4.95% | [4] 2.2% | [5] 13.9% | [6] 24.1%

CCCCCCCCCC(CCCCCCCC(=O)O)NC(C)=O (centres undefined)
inactive: [1] 32.3% | [2] 16.6% | [3] 7.45% | [4] 32.5% | [5] -18.1% | [6] 1.05%

O=C(O)C(CNCc1ccccc1)(c1ccccc1)c1ccccc1
inactive: [1] 5.55% | [2] -9.25% | [3] 10.3% | [4] 4.9% | [5] 1.3% | [6] 12.7%

O/N=C(/CC(O)(C(F)(F)F)C(F)(F)F)c1ccccc1
inactive: [1] -9.1% | [2] -18% | [3] -7.9% | [4] -38.8% | [5] -6.9% | [6] 11.8%

CCOc1ccc(NC(=S)NC=C(C#N)C#N)cc1
inactive: [1] -17.8% | [2] -12.6% | [3] -9.55% | [4] -4.9% | [5] 7.75% | [6] -5.75%

Clc1ccc2cc(Cl)c3ccccc3c2c1
inactive: [1] -17.4% | [2] -24.4% | [3] -16.4% | [4] -20.9% | [5] 4.25% | [6] -0.05%

N#Cc1nnc2cc(-c3ccccc3)nn2c1-c1cccs1
inactive: [1] 0.6% | [2] -8.6% | [3] 15.8% | [4] 21.1% | [5] 4.1% | [6] 6.35%

Cc1ccc(S(=O)(=O)Nc2cccc3c(=O)[nH]cnc23)cc1
inactive: [1] 1.6% | [2] -13.8% | [3] 1.2% | [4] -37.2% | [5] 10.3% | [6] 18.8%
